The source of these data is PubChem BioAssay.

Assay [1] in a line: small molecules captured by biotinylated probe aFSTL3 – biochemical, small-molecule microarray, fluorescence 635/667, stem cell growth factor project, primary screen (AID 1064).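 Further: measures binding of the biotinylated anti-FSTL3 antibody to printed compounds.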 The following applies: higher = more signal.
Assay [2] can be described thus: binders from COS7 lysate, DM2A8 probe, primary screen, torsin A project, cell lysate, small-molecule microarray, fluorescence 635/667 (AID 1065). The following applies: higher = more signal, COS7 lysate expressing mutant human TOR1A.
Assay [3] is described as follows: small molecules captured by biotinylated probe aFGF2 – biochemical, small-molecule microarray, fluorescence 635/667, stem cell growth factor project, primary screen (AID 1067).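 Further: measures binding of biotinylated aFGF2 protein to printed compounds on slides; z-score merges feature fluorescence and signal-to-noise across triplicate slides.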 The following applies: higher = more signal.
The nature of assay [4]: small molecules captured by biotinylated probe aFGF10 – biochemical, small-molecule microarray, fluorescence 635/667, stem cell growth factor project, primary screen (AID 1071).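 Further: score merges 667 nm spot intensity and signal to noise from triplicate slides.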 The following applies: higher = more signal.
For assay [5], the target named is Neurogenic locus notch homolog protein 2 (Homo sapiens) (UniProt Q04721). As to the kind of experiment: small molecules binding Notch2 protein – biochemical, small-molecule microarray, 635 nm fluorescence, stem cell growth factors, primary screen (AID 1073). The following applies: higher = more signal.
For assay [6], the target named is Pro-neuregulin-1, membrane-bound isoform (Homo sapiens) (UniProt Q02297). As to the kind of experiment: small molecules binding neuregulin-1 protein – biochemical, small-molecule microarray, fluorescence 635/667, psychiatric disease protein project, primary screen (AID 1075).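 Further: score combines 667 nm spot fluorescence with signal to noise.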 The following applies: NRG1 binding, 635 nm fluorescence, higher = more signal.
Assay [7] deals with Neuregulin-1 EGF-like domain. The experiment in a line: small molecules binding NRG1 EGF domain – biochemical, small-molecule microarray, 635 nm fluorescence, primary screen (AID 1081).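 Further: binding of the protein to compounds printed on small-molecule microarray slides.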 The following applies: higher = more signal.
A short description of assay [8]: FRG1 expression reporter modulators in myotubes – cell-based, C2C12 myotubes, firefly/Renilla luciferase, luminescence, FRG1 inhibition for FSHD, primary screen (AID 1084). The following applies: FRG1 promoter luciferase, higher = more signal, called active from +8 up or from −8 down.
Assay [9] can be described thus: small molecules captured by biotinylated probe aFST – biochemical, small-molecule microarray, fluorescence 635/667, stem cell growth factor project, primary screen (AID 1086).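 Further: score merges 667 nm fluorescence with signal-to-noise of each printed compound spot.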 The following applies: higher = more signal.
Assay [10] in a line: binders of probe aHhip on microarray, primary screen, stem cell growth factor project, biochemical, small-molecule microarray, fluorescence 635/667 (AID 1087).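 Further: score merges spot fluorescence at 667nm with spot signal to noise ratio.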 The following applies: higher = more signal.
The test system of assay [11] is PRMT1 (protein arginine N-methyltransferase 1). The experiment in a line: small molecules binding arginine methyltransferase PRMT1 – biochemical, small-molecule microarray, 635 nm fluorescence, primary screen (AID 1088).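 Further: binding of Prmt1 protein to compounds spotted on small-molecule microarray slides.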 The following applies: higher = more signal.
Assay [12] can be described thus: growth effects on S. cerevisiae YJM789 – YJM789 clinical isolate, OD600, 24 h, basal, primary screen (AID 1089).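 Further: growth of clinical yeast isolate S. cerevisiae YJM 789 seeded 1000 cells per well; test concentration not given here.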 The following applies: higher = more signal, called active from +8 up or from −8 down.
A short description of assay [13]: S. pombe growth modifiers, basal conditions – strain 972, OD600, 24 h, no modulator, primary screen (AID 1090).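 Further: basal condition with compound alone and no growth modifier present; test concentration not given here.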 The following applies: S. pombe 972 growth, higher = more signal, called active from +8 up or from −8 down.
A short description of assay [14]: budding yeast growth modifiers under rapamycin – strain BY4716, OD600, 96 h, primary screen (AID 1091). Further: test concentration not given here. The following applies: S. cerevisiae BY4716 + rapamycin, higher = more signal, called active from +8 up or from −8 down.
In assay [15] the target is Torsin-1A-interacting protein 2 (Homo sapiens) (UniProt Q8NFQ8). As to the kind of experiment: small molecules binding lysate-expressed LULL1 – cell lysate, human LULL1 lysate, 635/667 nm fluorescence, primary screen (AID 1092).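 Further: probe is lysate of COS7 cells overexpressing human LULL1; score merges per-feature 667 nm fluorescence with signal-to-noise.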 The following applies: small-molecule microarray, hLULL1 lysate binding, 635 nm fluorescence; higher = more signal.
The nature of assay [16]: optical density change of DRC41 E. coli – strain DRC41, OD650, 24 h, E. coli filamentation project, primary screen (AID 1093).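 Further: MC1000 strain lacking acrAB efflux and sulA so SOS filamentation is blocked; test concentration not given here.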 The following applies: E. coli DRC41 growth, higher = more signal, called active from +8 up or from −8 down.
Assay [17] is described as follows: probe aLefty2 binding to arrayed compounds – biochemical, biotinylated probe, 635/667 nm fluorescence, primary screen (AID 1094).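 Further: score merges spot fluorescence near 667 nm with spot signal-to-noise ratio.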 The following applies: small-molecule microarray, higher = more signal.
In assay [18] the test system is Noggin (protein binding on small-molecule microarray). As to the kind of experiment: small molecules binding Noggin protein – biochemical, 635/667 nm fluorescence, primary screen (AID 1095).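 Further: score merges 667 nm feature fluorescence with signal to noise over triplicate slides.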 The following applies: 635 nm fluorescence, higher = more signal.
For assay [19], the target named is Neurogenic locus notch homolog protein 3 (Homo sapiens) (UniProt Q9UM47). As to the kind of experiment: small molecules binding NOTCH3 protein – biochemical, 635/667 nm fluorescence, primary screen (AID 1096). The following applies: small-molecule microarray, 635 nm fluorescence, higher = more signal.
The nature of assay [20]: probe aEGFR binding to arrayed compounds – biochemical, biotinylated probe, 635/667 nm fluorescence, primary screen (AID 1097).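 Further: probe is a biotinylated anti-EGFR antibody binding compounds printed on slides; score combines fluorescence near 667 nm and signal to noise of each spot.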 The following applies: small-molecule microarray, higher = more signal.

Each structure is given as a SMILES string. Calls of active or inactive are those of the source.

Sequence of Neurogenic locus notch homolog protein 3 (Homo sapiens) (Q9UM47 whole entry, looked up): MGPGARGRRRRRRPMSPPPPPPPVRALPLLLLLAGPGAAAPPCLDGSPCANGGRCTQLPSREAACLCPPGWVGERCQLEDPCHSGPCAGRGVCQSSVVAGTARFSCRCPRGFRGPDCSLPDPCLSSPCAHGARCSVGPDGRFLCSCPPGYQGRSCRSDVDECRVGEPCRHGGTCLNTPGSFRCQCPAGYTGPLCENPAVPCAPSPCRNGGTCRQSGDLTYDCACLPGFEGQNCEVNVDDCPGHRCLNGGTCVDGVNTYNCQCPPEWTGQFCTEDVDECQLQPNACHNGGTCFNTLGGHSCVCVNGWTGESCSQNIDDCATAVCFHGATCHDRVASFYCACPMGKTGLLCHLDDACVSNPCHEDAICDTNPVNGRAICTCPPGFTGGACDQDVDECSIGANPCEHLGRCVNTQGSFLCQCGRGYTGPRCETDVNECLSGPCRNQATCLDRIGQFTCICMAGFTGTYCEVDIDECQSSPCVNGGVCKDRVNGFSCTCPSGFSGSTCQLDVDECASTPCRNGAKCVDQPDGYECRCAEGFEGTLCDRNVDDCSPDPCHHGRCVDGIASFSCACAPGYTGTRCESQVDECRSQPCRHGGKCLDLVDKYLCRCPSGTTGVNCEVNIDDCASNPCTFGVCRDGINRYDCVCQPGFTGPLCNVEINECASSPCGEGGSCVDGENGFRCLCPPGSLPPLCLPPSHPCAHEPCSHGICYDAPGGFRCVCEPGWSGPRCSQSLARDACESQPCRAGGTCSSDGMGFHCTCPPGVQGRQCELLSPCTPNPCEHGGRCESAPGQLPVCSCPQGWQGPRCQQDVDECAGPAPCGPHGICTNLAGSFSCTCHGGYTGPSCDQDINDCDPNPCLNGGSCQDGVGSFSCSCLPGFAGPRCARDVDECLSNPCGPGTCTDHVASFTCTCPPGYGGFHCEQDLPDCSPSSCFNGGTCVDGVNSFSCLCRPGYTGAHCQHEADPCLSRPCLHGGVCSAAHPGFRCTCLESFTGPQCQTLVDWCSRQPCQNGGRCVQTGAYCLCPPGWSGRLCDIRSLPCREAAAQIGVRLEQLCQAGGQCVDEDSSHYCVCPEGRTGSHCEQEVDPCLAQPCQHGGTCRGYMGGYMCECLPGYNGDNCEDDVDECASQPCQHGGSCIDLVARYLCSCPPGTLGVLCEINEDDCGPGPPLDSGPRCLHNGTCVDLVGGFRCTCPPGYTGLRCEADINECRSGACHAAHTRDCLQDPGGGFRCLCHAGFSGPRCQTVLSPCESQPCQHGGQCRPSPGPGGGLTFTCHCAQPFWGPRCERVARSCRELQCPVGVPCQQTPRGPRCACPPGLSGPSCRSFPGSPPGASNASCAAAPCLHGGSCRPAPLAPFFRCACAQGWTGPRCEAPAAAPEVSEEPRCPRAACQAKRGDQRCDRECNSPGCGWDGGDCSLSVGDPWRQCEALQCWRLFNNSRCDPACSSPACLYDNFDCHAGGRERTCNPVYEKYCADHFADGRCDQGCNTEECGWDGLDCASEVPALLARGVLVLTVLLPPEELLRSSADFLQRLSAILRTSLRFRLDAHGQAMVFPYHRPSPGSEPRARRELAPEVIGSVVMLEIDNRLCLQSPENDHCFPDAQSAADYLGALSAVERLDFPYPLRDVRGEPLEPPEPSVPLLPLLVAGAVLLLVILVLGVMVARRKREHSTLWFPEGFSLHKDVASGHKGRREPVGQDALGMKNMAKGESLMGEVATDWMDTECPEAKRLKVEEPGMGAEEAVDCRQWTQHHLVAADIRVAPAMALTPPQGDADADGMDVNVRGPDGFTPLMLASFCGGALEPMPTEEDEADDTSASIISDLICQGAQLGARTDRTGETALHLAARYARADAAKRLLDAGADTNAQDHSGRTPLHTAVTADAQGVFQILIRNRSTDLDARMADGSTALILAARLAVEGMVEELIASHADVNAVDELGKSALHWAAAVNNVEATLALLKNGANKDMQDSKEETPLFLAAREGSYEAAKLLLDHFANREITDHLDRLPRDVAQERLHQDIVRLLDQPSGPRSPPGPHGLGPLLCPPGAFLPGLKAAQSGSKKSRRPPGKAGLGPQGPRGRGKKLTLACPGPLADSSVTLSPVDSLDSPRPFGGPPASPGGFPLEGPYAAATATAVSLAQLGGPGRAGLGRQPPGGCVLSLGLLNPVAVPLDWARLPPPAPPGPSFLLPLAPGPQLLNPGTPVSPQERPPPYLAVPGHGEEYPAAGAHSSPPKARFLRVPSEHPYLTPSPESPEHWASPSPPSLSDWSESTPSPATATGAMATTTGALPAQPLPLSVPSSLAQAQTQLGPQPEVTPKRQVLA
Sequence of Pro-neuregulin-1, membrane-bound isoform (Homo sapiens) (Q02297 whole entry, looked up, the tested form may be a part, canonical isoform): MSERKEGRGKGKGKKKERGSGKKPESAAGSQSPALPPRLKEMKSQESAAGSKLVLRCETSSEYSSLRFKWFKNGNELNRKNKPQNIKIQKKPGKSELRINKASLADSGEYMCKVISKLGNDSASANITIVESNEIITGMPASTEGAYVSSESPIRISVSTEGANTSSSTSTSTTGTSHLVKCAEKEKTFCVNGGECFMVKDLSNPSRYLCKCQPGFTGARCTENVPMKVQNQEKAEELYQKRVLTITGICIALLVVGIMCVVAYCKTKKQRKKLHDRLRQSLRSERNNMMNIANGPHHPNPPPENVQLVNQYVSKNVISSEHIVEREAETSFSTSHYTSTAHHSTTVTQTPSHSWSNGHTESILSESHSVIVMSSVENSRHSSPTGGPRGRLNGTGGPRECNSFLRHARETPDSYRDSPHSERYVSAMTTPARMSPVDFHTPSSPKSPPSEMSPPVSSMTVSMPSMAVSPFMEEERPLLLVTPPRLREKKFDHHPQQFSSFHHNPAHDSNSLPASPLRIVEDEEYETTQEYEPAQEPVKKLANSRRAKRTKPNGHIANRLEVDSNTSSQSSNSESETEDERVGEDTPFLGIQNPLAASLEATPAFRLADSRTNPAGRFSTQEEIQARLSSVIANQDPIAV
Sequence of Torsin-1A-interacting protein 2 (Homo sapiens) (Q8NFQ8 whole entry, looked up): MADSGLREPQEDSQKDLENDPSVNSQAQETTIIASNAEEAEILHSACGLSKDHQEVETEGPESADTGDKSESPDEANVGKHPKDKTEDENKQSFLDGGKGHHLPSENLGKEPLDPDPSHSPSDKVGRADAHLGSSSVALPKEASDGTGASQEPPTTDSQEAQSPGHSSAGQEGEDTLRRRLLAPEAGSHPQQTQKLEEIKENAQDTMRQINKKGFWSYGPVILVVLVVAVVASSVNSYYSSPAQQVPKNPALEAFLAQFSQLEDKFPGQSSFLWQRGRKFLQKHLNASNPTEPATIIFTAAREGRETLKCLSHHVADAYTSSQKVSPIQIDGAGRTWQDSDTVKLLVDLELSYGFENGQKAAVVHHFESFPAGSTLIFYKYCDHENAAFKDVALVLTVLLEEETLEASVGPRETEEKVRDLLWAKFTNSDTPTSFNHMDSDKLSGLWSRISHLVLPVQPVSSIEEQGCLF

On to `O=C1O[C@@H](c2ccccc2)[C@@H](c2ccccc2)N2[C@@H](c3ccccc3OCCO)[C@]3(C(=O)Nc4ccccc43)[C@@H](C(=O)Nc3nc4ccccc4s3)[C@H]12`, for which the composite z-score in [1] turned out to be 0.0741; in [2] it was 0.581; in assay [3], 0.0566; in assay [4], 0.841; in [5], 1.15; in [6], 2.01. Moreover, the composite z-score in assay [7] was 1.26; in assay [9], 0.247; in assay [10], -0.329; in assay [11], 1.53; in assay [15] it was 3.22; in [17], -0.215. For the same molecule, the composite z-score in [18] was determined as 1.53; in assay [19], 1.04; in assay [20], 0.148. Moreover, the z-score was -1.26 (inactive) in [8]; 1.13 (inactive) in [12]; -0.205 (inactive) in assay [13]; 2.85 (inactive) in assay [14]; 1.26 (inactive) in [16].

`O=C1C[C@@](C(=O)NCCN2CCOCC2)(c2ccc([N+](=O)[O-])cc2)[C@@H](c2ccc(CO)cc2I)N1CC12CC3CC(CC(C3)C1)C2`: the composite z-score was -0.168 in assay [1]; 0.47 in assay [2]; 0.0232 in [3]; 0.569 in assay [4]; 0.926 in assay [5]; 1.64 in assay [6]. Moreover, the composite z-score is 1.37 in assay [7]; 0.45 in assay [9]; 0.192 in assay [10]; 1.54 in assay [11]; 3.2 in assay [15]; -0.112 in assay [17]. The composite z-score is 1.2 in assay [18], 1.08 in [19] and -0.0381 in assay [20]. Besides, the z-score in [8] is -2.84 (inactive); in [12], -24.9 (active); in assay [13], -5.93 (inactive); in assay [14] it was 0.0788 (inactive); in [16] it was -0.981 (inactive).

For the molecule `COc1ccccc1CN1C(=O)c2ccccc2[C@@]2(Cc3ccccc3N(CC(C)C)C2=O)[C@@H]1c1ccc(CO)cc1`, the composite z-score in assay [1] was -0.211; in assay [2] it was -0.44; in assay [3], -0.0543; in [4], 0.134; in assay [5], -0.304; in assay [6], -0.0503. The composite z-score was -0.738 in assay [7]; -0.595 in assay [9]; -0.0994 in assay [10]; 0.545 in assay [11]; -0.359 in [15]; -0.122 in assay [17]. In addition, the results for the composite z-score in assay [18], in assay [19] and in assay [20] were -0.19, -0.285 and -0.127, respectively. For the same molecule, the z-score was -0.0845 (inactive) in assay [8]; -0.928 (inactive) in assay [12]; 0.189 (inactive) in [13]; -1.03 (inactive) in assay [14]; -0.0514 (inactive) in assay [16].

Turning to `COC(=O)[C@@]1(Cc2ccc(F)cc2)[C@H]2c3cc(C(=O)N4CCCC4)n(CCCNc4ncc(C(F)(F)F)cc4Cl)c3C[C@H]2CN1C(=O)c1ccccc1`, the composite z-score was 0.785 in assay [1]; -0.245 in [2]; 0.222 in assay [3]; 0.564 in [4]; 1.66 in assay [5]; 1.73 in assay [6]. The composite z-score in [7] was 1.3; in assay [9] it was 0.977; in assay [10], 0.449; in assay [11] it was -0.954; in assay [15] it was 2.65; in assay [17], 0.83. Also, the composite z-score in assay [18] was -0.756; in assay [19], 0.696; in assay [20], 0.476. Moreover, the z-score in assay [8] is 0.506 (inactive); in assay [12], 1.62 (inactive); in assay [13], 2.15 (inactive); in assay [14], 2.65 (inactive); in [16], -0.87 (inactive).

In the case of `COCCOC(=O)N1C(=O)[C@@]2(c3cc(C#CC4(O)CCCCCC4)ccc31)[C@H](c1ccccc1OCCO)N1[C@H](c3ccccc3)[C@H](c3ccccc3)OC(=O)[C@H]1[C@@H]2C(=O)N1CCN(c2ncccn2)CC1`, the composite z-score in [1] is -0.383; in [2], 0.604; in [3], -0.0425; in [4] it was 0.801; in [5] it was 1.08; in assay [6] it was 1.15. Moreover, the composite z-score in assay [7] is 1.26; in assay [9], 0.484; in assay [10] it was -0.134; in assay [11], 1.55; in [15], 2.73; in assay [17], 0.028. Further, the values for the composite z-score in assay [18], in assay [19] and in assay [20] were 0.574, 0.959 and 0.219, respectively. Also, the z-score was -0.422 (inactive) in [8]; 2.46 (inactive) in assay [12]; 1.5 (inactive) in assay [13]; 6.01 (inactive) in [14]; 1.02 (inactive) in assay [16].
